Among the test systems are HCT-15 colon; HT29 colon; SNB-75 CNS; SNB-19 CNS; U251 CNS; PC-3 prostate; SK-MEL-5 melanoma; UACC-62 melanoma; LOX IMVI melanoma; SK-MEL-28 melanoma; SK-MEL-2 melanoma; EKVX NSCLC; SN12C renal; UO-31 renal; TK-10 renal; ACHN renal; CAKI-1 renal; A498 renal; CCRF-CEM leukemia; MOLT-4 leukemia.
Common to all, as to assay: NCI-60 one-dose screen, 48 h (100 = growth as untreated, 0 = no growth, -100 = all killed)
What all share (details): 10 µM unless noted

About 83,000 compounds went through this panel and 20% of them were active in at least one assay; those are over-represented in the sample as a whole.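 Percent growth is the endpoint: 0 to 100 indicates growth inhibition (40 means 60% inhibition), 0 means no net growth, and negative values indicate cell death.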 Unmarked numbers belong to inactive results. Calls of active or inactive are those of the source. How the source made its calls: active means growth percent below 10; inactive means the rest.

Take `CC(=O)c1c[nH]c2ccc(-c3ccnc(Nc4ccc(NC(=O)C5CCCC5)c(CN5CCOCC5)c4)n3)cc12`: the growth in the assay with HCT-15 colon was -21.9% (active); in the assay with HT29 colon it was 6.97% (active); in the assay on SNB-75 CNS, -81.4% (active); with SNB-19 CNS, -6.49% (active); with U251 CNS it was 10.7%; in the assay on PC-3 prostate it was 2.51% (active). For the same compound, the growth is -74.6% (active) with SK-MEL-5 melanoma; -90.1% (active) in the assay on UACC-62 melanoma; -54.2% (active) in the assay on LOX IMVI melanoma; -62.4% (active) with SK-MEL-28 melanoma; -54.3% (active) in the assay on SK-MEL-2 melanoma; -47.3% (active) in the assay with EKVX NSCLC. The growth in the assay with SN12C renal is -8.98% (active); in the assay with UO-31 renal, 2.12% (active); in the assay with TK-10 renal it was 0.0909% (active); in the assay with ACHN renal it was -5.66% (active); in the assay with CAKI-1 renal, 0.231% (active); in the assay with A498 renal it was -85.1% (active). Moreover, the values for the growth in the assay with CCRF-CEM leukemia and in the assay with MOLT-4 leukemia were -11.5% (active) and -16.2% (active), respectively.

Turning to `O=C1CCCCCCCCC(O)C(O)CCCC(c2cccs2)O1` (stereo not given), the growth in the assay on HCT-15 colon was 96.7%; with HT29 colon, 114%; in the assay with SNB-75 CNS it was 102%; in the assay on SNB-19 CNS, 87.1%; in the assay with U251 CNS, 98.3%; in the assay with PC-3 prostate it was 88.2%. The growth was 91% with SK-MEL-5 melanoma; 81.8% in the assay on UACC-62 melanoma; 96.5% with LOX IMVI melanoma; 123% with SK-MEL-28 melanoma; 120% in the assay with SK-MEL-2 melanoma; 82.2% in the assay on EKVX NSCLC. In addition, the growth with SN12C renal is 106%; in the assay on UO-31 renal, 75.2%; in the assay on TK-10 renal it was 115%; in the assay on ACHN renal, 94.8%; in the assay with CAKI-1 renal, 93.9%; in the assay on A498 renal, 102%. In addition, the growth is 47.4% in the assay with CCRF-CEM leukemia and 31% in the assay on MOLT-4 leukemia.

Consider `CC1(C)CN(c2cnc(C(=O)Nc3cc(F)cc4cccnc34)cn2)CCN1`, for which the growth was 59.3% with HCT-15 colon; 47.1% in the assay with HT29 colon; 72.9% in the assay on SNB-75 CNS; 93.1% in the assay on SNB-19 CNS; 89.5% in the assay on U251 CNS; 44.8% with PC-3 prostate. In addition, the growth in the assay on SK-MEL-5 melanoma was 89.3%; in the assay with UACC-62 melanoma, 106%; with LOX IMVI melanoma, 69.7%; with SK-MEL-28 melanoma, 80.2%; in the assay with SK-MEL-2 melanoma, 99.8%; with EKVX NSCLC, 73%. In addition, the growth with SN12C renal was 72.1%; in the assay with UO-31 renal it was 40.9%; in the assay with TK-10 renal it was 79.3%; in the assay with ACHN renal, 31.3%; with CAKI-1 renal it was 62.4%; in the assay with A498 renal, 74.3%. Also, the growth in the assay on CCRF-CEM leukemia is 44.5%; with MOLT-4 leukemia it was 38.5%.

Take `COc1ccc(CNC(=O)COc2ccc(/C=N/Nc3nc4ccccc4s3)cc2)cc1`: the growth with HCT-15 colon is 31%; in the assay on HT29 colon, 35.5%; with SNB-75 CNS, -2.77% (active); with SNB-19 CNS, 36.8%; in the assay on U251 CNS it was 21.6%; in the assay with PC-3 prostate, 15.5%. For the same compound, the growth with SK-MEL-5 melanoma is 23.6%; with UACC-62 melanoma, 34%; with LOX IMVI melanoma it was 46.5%; in the assay with SK-MEL-28 melanoma, 35.2%; in the assay with SK-MEL-2 melanoma, 63.9%; in the assay with EKVX NSCLC it was 52%. The growth in the assay with SN12C renal was 30.8%; with UO-31 renal it was 60.7%; with TK-10 renal it was 86.9%; in the assay on ACHN renal it was 8.13% (active); in the assay on CAKI-1 renal it was 27.9%; with A498 renal, -19.5% (active). For the same compound, the growth was 62.4% with CCRF-CEM leukemia and 76.5% with MOLT-4 leukemia.

On to `CCOC(=O)C1CC(=O)c2cc(OC)c(OC)cc2C1` (stereo not given), for which the growth is 100% in the assay with HCT-15 colon; 88.6% with HT29 colon; 91.7% in the assay with SNB-75 CNS; 100% in the assay with SNB-19 CNS; 103% with U251 CNS; 86.4% in the assay with PC-3 prostate. In addition, the growth in the assay with SK-MEL-5 melanoma was 109%; in the assay on UACC-62 melanoma, 88.5%; in the assay with LOX IMVI melanoma, 104%; in the assay with SK-MEL-28 melanoma, 119%; in the assay with SK-MEL-2 melanoma it was 107%; in the assay on EKVX NSCLC, 114%. Moreover, the growth in the assay with SN12C renal was 100%; in the assay with UO-31 renal it was 93.6%; in the assay with TK-10 renal it was 126%; in the assay with ACHN renal, 107%; with CAKI-1 renal, 120%; with A498 renal, 129%. The growth was 84.6% with CCRF-CEM leukemia and 94.3% with MOLT-4 leukemia.

Take `COc1cc(C2CC(c3cccc(Nc4ccncc4)c3)=NN2C(C)=O)cc(OC)c1OC` (stereo not given): the growth with HCT-15 colon is 98%; in the assay with HT29 colon, 78.5%; in the assay with SNB-75 CNS it was 67.4%; with SNB-19 CNS it was 93%; in the assay with U251 CNS, 91.5%; with PC-3 prostate it was 84.2%. The growth was 89.9% in the assay with SK-MEL-5 melanoma; 93.9% with UACC-62 melanoma; 85.3% with LOX IMVI melanoma; 96.6% in the assay on SK-MEL-28 melanoma; 99.1% with SK-MEL-2 melanoma; 87.5% with EKVX NSCLC. For the same compound, the growth in the assay on SN12C renal is 94%; in the assay on UO-31 renal, 89.1%; in the assay with TK-10 renal it was 97.7%; in the assay with ACHN renal, 99.5%; with CAKI-1 renal, 78.9%; with A498 renal, 94.1%. Besides, the growth was 92.7% in the assay on CCRF-CEM leukemia and 84.4% in the assay on MOLT-4 leukemia.

For `COc1ccc(/C=C/C(=O)c2ccc(Nc3ncnc4ccccc34)cc2)cc1OC`, the growth in the assay on HCT-15 colon is 75.9%; with HT29 colon, 13.9%; in the assay on SNB-75 CNS, 92.2%; in the assay on SNB-19 CNS it was 79.1%; with U251 CNS, 54.1%; in the assay on PC-3 prostate, 65.4%. The growth was 91.9% with SK-MEL-5 melanoma; 87.1% in the assay with UACC-62 melanoma; 44.2% in the assay with LOX IMVI melanoma; 98.1% with SK-MEL-28 melanoma; 124% with SK-MEL-2 melanoma; 78.3% with EKVX NSCLC. Also, the growth with SN12C renal was 88.5%; in the assay with UO-31 renal, 71.2%; with TK-10 renal, 98.8%; in the assay on ACHN renal, 88.8%; in the assay on CAKI-1 renal it was 75.6%; in the assay on A498 renal it was 77.6%. Further, the figures for the growth in the assay on CCRF-CEM leukemia and in the assay with MOLT-4 leukemia were 49.7% and 48.2%, respectively.

The values above are taken from PubChem BioAssay (NCI).
